# Source: ChEMBL document CHEMBL1961873, “Compounds: GSK PKIS; Assays: Nanosyn kinase panel” (2012)
# What was measured:
# [1] = biological target: Sphingosine kinase 1 (Homo sapiens) (UniProt Q9NYA1); details: at 1 µM;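 also: mean SPHK1 inhibition value reported from the GSK PKIS kinase panel screen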
# [2] = biological target: T1, Sphingosine kinase 2 (Homo sapiens) (UniProt Q9NRA0); details: at 0.1 µM
# T1 sequence (whole entry): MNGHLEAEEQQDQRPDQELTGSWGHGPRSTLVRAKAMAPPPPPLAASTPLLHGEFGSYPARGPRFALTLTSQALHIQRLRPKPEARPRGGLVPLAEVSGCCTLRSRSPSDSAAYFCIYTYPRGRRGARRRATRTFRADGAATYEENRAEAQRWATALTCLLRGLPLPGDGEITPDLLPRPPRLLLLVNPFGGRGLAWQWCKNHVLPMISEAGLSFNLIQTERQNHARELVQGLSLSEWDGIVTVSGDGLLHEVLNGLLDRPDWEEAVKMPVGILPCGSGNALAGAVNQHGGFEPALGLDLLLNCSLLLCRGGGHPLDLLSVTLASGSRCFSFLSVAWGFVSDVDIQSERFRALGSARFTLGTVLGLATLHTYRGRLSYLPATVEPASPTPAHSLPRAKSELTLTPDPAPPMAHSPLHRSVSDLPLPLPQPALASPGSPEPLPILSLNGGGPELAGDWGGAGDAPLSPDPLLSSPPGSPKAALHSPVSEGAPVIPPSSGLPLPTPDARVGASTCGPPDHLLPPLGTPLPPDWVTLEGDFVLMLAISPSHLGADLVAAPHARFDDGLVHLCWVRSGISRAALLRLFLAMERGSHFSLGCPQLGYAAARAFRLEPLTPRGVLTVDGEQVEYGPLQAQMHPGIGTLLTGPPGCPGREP
# [3] = biological target: T1, Sphingosine kinase 2 (Homo sapiens); details: at 1 µM
# [4] = biological target: Casein kinase II subunit alpha (Homo sapiens) (UniProt P68400); details: at 0.1 µM
# [5] = biological target: Casein kinase II subunit alpha (Homo sapiens) (UniProt P68400); details: at 1 µM
# [6] = biological target: T2, Inhibitor of nuclear factor kappa-B kinase subunit alpha (Homo sapiens) (UniProt O15111); details: at 0.1 µM
# T2 sequence (whole entry): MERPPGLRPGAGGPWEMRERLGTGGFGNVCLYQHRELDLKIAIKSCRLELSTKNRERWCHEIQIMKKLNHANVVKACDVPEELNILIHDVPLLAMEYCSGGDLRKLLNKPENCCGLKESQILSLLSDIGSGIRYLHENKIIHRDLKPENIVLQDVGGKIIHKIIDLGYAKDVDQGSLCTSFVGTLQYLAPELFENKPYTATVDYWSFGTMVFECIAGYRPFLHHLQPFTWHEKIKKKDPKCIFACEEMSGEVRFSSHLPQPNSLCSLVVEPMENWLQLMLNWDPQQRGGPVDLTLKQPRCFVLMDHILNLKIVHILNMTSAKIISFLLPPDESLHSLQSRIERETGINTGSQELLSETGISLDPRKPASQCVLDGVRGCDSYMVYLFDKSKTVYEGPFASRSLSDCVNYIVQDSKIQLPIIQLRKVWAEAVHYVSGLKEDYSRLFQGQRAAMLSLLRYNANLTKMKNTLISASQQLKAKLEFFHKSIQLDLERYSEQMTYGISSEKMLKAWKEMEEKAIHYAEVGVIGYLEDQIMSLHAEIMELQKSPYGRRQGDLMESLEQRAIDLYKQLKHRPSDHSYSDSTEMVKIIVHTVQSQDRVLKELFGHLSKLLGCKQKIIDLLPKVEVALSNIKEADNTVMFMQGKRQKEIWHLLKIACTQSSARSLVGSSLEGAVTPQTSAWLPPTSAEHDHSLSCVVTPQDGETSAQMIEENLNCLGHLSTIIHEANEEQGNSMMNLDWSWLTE
# [7] = biological target: T2, Inhibitor of nuclear factor kappa-B kinase subunit alpha (Homo sapiens); details: at 1 µM
# [8] = biological target: T3, Inhibitor of nuclear factor kappa-B kinase subunit beta (Homo sapiens) (UniProt O14920); details: at 0.1 µM
# T3 sequence (whole entry): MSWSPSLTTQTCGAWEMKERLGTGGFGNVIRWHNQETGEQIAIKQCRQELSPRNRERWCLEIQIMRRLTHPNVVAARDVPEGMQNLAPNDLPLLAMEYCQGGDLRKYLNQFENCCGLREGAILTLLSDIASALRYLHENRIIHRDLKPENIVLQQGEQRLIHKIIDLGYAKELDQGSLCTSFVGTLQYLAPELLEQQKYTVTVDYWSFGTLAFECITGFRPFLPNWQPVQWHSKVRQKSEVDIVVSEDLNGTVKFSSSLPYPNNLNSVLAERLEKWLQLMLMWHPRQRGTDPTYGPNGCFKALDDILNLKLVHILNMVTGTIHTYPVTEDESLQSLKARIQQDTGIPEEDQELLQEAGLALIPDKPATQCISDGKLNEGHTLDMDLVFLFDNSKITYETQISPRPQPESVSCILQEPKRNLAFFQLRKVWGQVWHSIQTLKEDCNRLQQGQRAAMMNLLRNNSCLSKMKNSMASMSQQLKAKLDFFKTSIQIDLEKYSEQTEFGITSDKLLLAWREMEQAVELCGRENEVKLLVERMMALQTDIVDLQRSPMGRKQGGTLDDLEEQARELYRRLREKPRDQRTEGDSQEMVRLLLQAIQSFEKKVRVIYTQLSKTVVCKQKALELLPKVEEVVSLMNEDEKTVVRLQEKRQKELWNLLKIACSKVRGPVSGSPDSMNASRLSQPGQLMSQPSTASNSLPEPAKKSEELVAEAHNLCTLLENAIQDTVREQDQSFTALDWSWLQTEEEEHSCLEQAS
# [9] = biological target: T3, Inhibitor of nuclear factor kappa-B kinase subunit beta (Homo sapiens); details: at 1 µM
# [10] = biological target: T4, Inhibitor of nuclear factor kappa-B kinase subunit epsilon (Homo sapiens) (UniProt Q14164); details: at 0.1 µM
# T4 sequence (whole entry): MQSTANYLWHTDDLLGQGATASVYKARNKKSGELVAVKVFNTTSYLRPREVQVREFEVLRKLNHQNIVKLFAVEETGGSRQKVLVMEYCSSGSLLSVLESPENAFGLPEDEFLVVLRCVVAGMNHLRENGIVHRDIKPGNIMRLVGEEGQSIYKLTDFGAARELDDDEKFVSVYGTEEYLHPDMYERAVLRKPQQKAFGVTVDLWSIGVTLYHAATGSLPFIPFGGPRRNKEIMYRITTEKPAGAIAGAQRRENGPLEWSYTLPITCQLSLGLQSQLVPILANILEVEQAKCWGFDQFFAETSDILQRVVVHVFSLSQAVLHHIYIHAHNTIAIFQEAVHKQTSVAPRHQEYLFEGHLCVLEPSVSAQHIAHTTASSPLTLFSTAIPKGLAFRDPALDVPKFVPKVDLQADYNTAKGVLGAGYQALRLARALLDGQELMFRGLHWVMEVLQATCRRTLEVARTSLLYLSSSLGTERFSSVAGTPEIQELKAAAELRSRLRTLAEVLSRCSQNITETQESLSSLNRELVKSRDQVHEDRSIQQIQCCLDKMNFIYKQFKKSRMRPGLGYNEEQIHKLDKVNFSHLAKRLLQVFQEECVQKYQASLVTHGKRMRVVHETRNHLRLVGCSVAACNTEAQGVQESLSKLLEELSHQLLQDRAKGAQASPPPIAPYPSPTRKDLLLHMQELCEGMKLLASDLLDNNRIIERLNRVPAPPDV
# [11] = biological target: T4, Inhibitor of nuclear factor kappa-B kinase subunit epsilon (Homo sapiens); details: at 1 µM
# [12] = biological target: T5, Serine/threonine-protein kinase Nek1 (Homo sapiens) (UniProt Q96PY6); details: at 0.1 µM
# T5 sequence (whole entry): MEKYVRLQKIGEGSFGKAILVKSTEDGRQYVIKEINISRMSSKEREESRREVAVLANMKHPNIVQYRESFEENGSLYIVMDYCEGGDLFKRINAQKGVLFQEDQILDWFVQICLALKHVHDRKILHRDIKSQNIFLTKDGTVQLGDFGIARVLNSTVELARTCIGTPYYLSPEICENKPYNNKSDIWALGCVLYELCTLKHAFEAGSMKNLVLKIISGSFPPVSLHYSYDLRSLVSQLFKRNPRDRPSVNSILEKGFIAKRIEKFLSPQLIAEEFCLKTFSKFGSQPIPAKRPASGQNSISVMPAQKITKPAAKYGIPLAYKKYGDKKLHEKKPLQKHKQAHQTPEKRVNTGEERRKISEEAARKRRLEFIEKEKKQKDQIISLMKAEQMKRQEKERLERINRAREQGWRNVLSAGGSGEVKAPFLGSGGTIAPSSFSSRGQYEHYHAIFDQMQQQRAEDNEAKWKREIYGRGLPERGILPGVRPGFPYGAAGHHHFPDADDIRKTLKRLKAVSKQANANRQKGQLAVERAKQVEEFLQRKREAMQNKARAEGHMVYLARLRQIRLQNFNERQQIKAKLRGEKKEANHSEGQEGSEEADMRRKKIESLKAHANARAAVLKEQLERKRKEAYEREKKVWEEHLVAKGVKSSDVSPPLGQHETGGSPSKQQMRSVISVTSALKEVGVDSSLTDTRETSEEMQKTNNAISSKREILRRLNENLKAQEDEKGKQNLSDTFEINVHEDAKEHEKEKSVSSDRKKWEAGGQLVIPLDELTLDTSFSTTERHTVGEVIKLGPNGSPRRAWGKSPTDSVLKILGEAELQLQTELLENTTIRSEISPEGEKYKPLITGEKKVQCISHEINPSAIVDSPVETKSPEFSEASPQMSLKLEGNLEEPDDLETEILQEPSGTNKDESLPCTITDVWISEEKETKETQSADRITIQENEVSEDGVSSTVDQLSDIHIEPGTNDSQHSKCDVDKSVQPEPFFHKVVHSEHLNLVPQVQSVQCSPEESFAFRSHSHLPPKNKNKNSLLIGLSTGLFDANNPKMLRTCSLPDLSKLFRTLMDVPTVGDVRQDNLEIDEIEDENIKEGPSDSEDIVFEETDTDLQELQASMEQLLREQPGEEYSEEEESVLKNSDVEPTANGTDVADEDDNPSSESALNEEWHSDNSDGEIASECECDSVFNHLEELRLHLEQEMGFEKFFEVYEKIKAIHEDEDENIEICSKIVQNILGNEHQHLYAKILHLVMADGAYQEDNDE
# [13] = biological target: T5, Serine/threonine-protein kinase Nek1 (Homo sapiens); details: at 1 µM
# [14] = biological target: T6, Serine/threonine-protein kinase Nek2 (Homo sapiens) (UniProt P51955); details: at 0.1 µM
# T6 sequence (whole entry): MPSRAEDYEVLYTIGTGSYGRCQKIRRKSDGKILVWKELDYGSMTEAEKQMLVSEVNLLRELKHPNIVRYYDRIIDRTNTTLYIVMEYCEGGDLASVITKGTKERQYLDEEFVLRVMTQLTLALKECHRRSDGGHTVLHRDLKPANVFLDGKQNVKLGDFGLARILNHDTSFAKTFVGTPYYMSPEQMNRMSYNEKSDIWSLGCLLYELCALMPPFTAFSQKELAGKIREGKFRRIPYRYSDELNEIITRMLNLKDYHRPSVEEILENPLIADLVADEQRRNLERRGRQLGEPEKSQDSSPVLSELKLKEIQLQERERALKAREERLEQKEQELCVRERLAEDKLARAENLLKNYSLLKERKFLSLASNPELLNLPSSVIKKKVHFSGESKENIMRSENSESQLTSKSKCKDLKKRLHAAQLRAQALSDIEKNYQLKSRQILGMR
# [15] = biological target: T6, Serine/threonine-protein kinase Nek2 (Homo sapiens); details: at 1 µM
# [16] = biological target: Serine/threonine-protein kinase Nek6 (Homo sapiens) (UniProt Q9HC98); details: at 0.1 µM
# [17] = biological target: Serine/threonine-protein kinase Nek6 (Homo sapiens) (UniProt Q9HC98); details: at 1 µM
# [18] = biological target: Serine/threonine-protein kinase Nek7 (Homo sapiens) (UniProt Q8TDX7); details: at 0.1 µM
# [19] = biological target: Serine/threonine-protein kinase Nek7 (Homo sapiens) (UniProt Q8TDX7); details: at 1 µM
# [20] = biological target: T7, Serine/threonine-protein kinase Nek9 (Homo sapiens) (UniProt Q8TD19); details: at 0.1 µM;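 also: reported value is the mean percent inhibition of NEK9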
# T7 sequence (whole entry): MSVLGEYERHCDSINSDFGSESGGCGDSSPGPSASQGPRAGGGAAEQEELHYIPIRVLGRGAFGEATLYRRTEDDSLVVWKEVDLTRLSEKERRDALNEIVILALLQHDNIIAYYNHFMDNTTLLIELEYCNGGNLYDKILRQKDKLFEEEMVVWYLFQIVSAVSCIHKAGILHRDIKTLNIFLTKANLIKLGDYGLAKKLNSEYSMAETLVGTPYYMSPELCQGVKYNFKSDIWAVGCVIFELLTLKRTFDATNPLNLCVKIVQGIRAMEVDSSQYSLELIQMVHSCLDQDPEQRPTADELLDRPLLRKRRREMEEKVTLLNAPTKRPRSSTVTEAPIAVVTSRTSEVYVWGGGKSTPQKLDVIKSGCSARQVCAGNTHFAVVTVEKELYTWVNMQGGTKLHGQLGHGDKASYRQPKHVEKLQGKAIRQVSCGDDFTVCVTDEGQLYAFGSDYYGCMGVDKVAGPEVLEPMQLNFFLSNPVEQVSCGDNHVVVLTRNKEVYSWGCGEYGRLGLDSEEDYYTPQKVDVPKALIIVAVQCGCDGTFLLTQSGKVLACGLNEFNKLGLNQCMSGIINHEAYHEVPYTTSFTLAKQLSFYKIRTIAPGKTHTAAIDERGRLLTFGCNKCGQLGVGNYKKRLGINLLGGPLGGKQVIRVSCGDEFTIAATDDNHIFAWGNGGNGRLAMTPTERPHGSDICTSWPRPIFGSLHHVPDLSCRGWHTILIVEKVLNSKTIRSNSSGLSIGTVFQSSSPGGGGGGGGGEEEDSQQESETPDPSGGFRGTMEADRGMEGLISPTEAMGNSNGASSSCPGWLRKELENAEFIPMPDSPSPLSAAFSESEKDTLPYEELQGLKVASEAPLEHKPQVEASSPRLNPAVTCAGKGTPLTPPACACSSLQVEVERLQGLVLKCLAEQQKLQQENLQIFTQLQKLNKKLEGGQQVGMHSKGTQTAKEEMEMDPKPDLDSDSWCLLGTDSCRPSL
# Chain of Serine/threonine-protein kinase Nek7 (Homo sapiens) (Q8TDX7 whole entry, looked up): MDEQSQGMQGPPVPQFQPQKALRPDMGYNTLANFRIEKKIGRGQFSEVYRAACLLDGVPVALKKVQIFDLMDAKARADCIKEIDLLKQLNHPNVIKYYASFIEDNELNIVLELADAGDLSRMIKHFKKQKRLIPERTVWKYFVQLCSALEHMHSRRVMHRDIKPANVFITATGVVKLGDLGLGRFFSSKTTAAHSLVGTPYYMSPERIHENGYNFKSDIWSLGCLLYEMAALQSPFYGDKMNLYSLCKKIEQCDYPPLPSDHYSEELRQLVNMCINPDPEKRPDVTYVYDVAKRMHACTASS
# Chain of Serine/threonine-protein kinase Nek6 (Homo sapiens) (Q9HC98 whole entry): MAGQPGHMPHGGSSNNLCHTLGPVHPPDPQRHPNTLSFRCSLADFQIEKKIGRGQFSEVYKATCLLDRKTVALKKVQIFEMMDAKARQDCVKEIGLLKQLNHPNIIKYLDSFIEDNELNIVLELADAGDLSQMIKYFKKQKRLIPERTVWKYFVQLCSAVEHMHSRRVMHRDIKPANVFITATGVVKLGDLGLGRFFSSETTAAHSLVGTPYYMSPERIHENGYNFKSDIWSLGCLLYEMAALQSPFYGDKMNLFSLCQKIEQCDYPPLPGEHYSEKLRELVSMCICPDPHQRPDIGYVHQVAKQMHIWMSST
# Chain of Casein kinase II subunit alpha (Homo sapiens) (P68400 whole entry, looked up): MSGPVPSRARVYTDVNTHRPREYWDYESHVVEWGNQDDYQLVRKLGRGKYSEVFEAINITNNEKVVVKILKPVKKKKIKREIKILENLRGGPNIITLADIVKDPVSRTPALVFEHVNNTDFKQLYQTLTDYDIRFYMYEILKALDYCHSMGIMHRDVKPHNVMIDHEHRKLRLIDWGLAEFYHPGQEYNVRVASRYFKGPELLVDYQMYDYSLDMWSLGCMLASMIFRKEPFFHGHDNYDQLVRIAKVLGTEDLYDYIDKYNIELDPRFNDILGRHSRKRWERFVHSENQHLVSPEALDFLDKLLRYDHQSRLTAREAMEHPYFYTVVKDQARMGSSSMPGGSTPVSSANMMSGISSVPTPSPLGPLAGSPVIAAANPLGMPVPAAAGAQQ
# Chain of Sphingosine kinase 1 (Homo sapiens) (Q9NYA1 whole entry): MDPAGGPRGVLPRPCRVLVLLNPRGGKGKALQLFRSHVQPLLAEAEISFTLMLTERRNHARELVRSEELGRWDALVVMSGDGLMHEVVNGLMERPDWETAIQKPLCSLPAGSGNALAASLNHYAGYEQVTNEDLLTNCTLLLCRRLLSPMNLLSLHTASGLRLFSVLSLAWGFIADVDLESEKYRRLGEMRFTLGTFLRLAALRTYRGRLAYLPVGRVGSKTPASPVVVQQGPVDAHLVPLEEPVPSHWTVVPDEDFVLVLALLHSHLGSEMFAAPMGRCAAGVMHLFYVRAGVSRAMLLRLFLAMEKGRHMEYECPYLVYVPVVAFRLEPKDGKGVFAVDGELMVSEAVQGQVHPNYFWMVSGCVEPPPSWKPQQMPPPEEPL
smiles,measurement,setting,value
Nc1ncnc2occ(-c3ccc(NC(=O)Nc4cccc(C(F)(F)F)c4)cc3)c12,inhibition,[1],-6.26%
same,inhibition,[2],0.27%
same,inhibition,[3],1.95%
same,inhibition,[4],7.18%
same,inhibition,[5],4.76%
same,inhibition,[6],6.44%
same,inhibition,[7],11.1%
same,inhibition,[8],6.2%
same,inhibition,[9],7.53%
same,inhibition,[10],8.03%
same,inhibition,[11],9.66%
same,inhibition,[12],7.14%
same,inhibition,[13],41.9%
same,inhibition,[14],6.56%
same,inhibition,[15],7.21%
same,inhibition,[16],2.78%
same,inhibition,[17],1.33%
same,inhibition,[18],2.42%
same,inhibition,[19],-0.46%
same,inhibition,[20],5.7%
